Laboratory results taken from PubChem BioAssay AID431 (Sanford-Burnham Center for Chemical Genomics, 2006).
The campaign covered roughly 63,000 compounds. About 1,100 (1.7%) were called active.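 The calls were made as follows: active = compounds whose percent cytotoxicity in the single-dose primary screen, scaled between solvent and toxic-drug controls, exceeds 50; inactive = the rest.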 The list comes from a sample in which actives are over-represented; it also holds similar structures and randomly drawn compounds. Potency and affinity values are given separately.

Test: cytotoxicity in KRAS-transformed pancreatic duct cells, primary screen, cell-based, fluorescence, HTS (AID 431);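 also: 0% = DMSO solvent wells and 100% = doxorubicin-treated wells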
Conditions: HPDE-C7K KRASV12 cells, Alamar Blue viability, 48 h; at 10 µM; hits give high values

Row | Structure (SMILES) | cytotoxicity
1 | CCCCNc1ncnc2c1cnn2-c1ccccc1 | 61.8% (active)
2 | CSc1ccccc1NC(=O)c1ccco1 | 4.6% (inactive)
3 | Cc1ccccc1-c1nn2c(-c3ccccc3)nnc2s1 | 11.2% (inactive)
4 | Cc1ccc2c(c1)[nH]c1c(N3CCN(Cc4ccc5c(c4)OCO5)CC3)ncnc12 | 9.5% (inactive)
5 | O=C(CSc1nc2ccccc2[nH]1)N1CCCCC1 | 0.6% (inactive)
6 | Cc1ccc(C)c(S(=O)(=O)NCc2cccnc2)c1 | 52% (active)
7 | COc1ccc(CNC(=O)C2CCCN2S(=O)(=O)c2ccc(S(=O)(=O)N(C)C)cc2)cc1 (stereo unspecified) | -14.8% (inactive)
8 | O=C1N(CC(=O)N2CCc3ccccc32)CCN1Cc1ccccc1Cl | -7.2% (inactive)
9 | C=CCOC(=O)CCC(=O)Nc1cc(OC)nc(OC)n1 | 51.4% (active)
10 | COc1ccc(C(C(=O)NC(C)(C)C)N(Cc2ccco2)C(=O)CCC(=O)Nc2cc(C)on2)cc1 (stereo unspecified) | -10% (inactive)
11 | O=C(Nc1ccc(-c2noc(-c3cccs3)n2)cc1)c1cccnc1 | 52.5% (active)
12 | COc1cccc(N2CCN(c3ncnc4c3[nH]c3ccc(F)cc34)CC2C)c1 (stereo unspecified) | 121% (active)
13 | O=c1c2ccccc2nnn1CSc1nc2cc(Cl)ccc2c(=O)n1Cc1ccco1 | 6.2% (inactive)
14 | COc1ccc(CCNC(=O)c2nonc2N)cc1OC | 0.1% (inactive)
15 | COc1ccc(N(CC(=O)N2CCN(c3ccccc3)CC2)S(=O)(=O)c2c(C)noc2C)cc1 | -8.3% (inactive)
16 | NC1=NC2(CCC(c3ccccc3)CC2)n2c(nc3ccccc32)N1 (stereo unspecified) | 68.7% (active)
17 | Cc1ccc(-c2cc(-c3ccccc3Cl)c(C#N)c(N)n2)o1 | 20.7% (inactive)
18 | Cc1ccc(C2(C(F)(F)F)NC(=O)N3CCCN=C3S2)cc1 (stereo unspecified) | -10.2% (inactive)
19 | O=C(CSc1nnc(-c2ccc(O)cc2)n1Cc1ccco1)c1cccs1 | 2.5% (inactive)
20 | COc1ccc(-c2noc(C3CCCN(C(=O)c4cccs4)C3)n2)cc1 (stereo unspecified) | -10.3% (inactive)
21 | CCOC(=O)C1=C(C)OC(N)=C(C#N)C1c1ccsc1 (stereo unspecified) | 9.1% (inactive)
22 | O=C1c2cccnc2C(O)N1Cc1ccc(F)cc1 (stereo unspecified) | 1.3% (inactive)
23 | COc1ccc(/C(O)=C2/C(=O)C(=O)N(CCN(C)C)C2c2ccccn2)cc1OC (stereo unspecified) | -9.5% (inactive)
24 | COc1ccc(C(=O)CSc2nnc(-c3ccccn3)n2Cc2ccco2)cc1 | 5% (inactive)
25 | N#Cc1nc(-c2ccc(OCc3ccc(Cl)cc3)cc2)oc1N1CCOCC1 | -19.7% (inactive)
26 | CC1CC(C)CN(c2nc3c(c(=O)[nH]c(=O)n3C)n2CCSc2nc3ccccc3o2)C1 (stereo unspecified) | 2.4% (inactive)
